One may read the AC50 as the midpoint of the concentration-response curve, whichever way the signal moves.

Inconclusive results are not listed. Active and inactive are the calls of the source. How the source made its calls, unless noted: active means hit-call score of the fitted dose curve at least 0.9, where 1 is the maximum; inconclusive means response in the unintended direction; inactive means score below 0.9.

The values that follow come from PubChem BioAssay (EPA / NIEHS).

Test [1] relates to Brachyury (BRA) Protein Expression, Deisenroth Lab, TBXT (gene 6862). The experiment in a line: CCTE_Deisenroth_DEVTOX-GLR_legacy_Bra: (Legacy) CCTE's DevTox GLR-Endo Assay Evaluation of Brachyury (BRA) Protein Expression, Deisenroth Lab (AID 2284329; active means hit-call score of the fitted dose curve at least 0.9, where 1 is the maximum; inactive means score below 0.9). An outline of the steps:
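High-content imaging of fixed RUES2-GLR cells after a 48-hour differentiation with two compound exposures yields percent cells whose Bra signal exceeds pluripotent control median by 5x BMAD; values are baseline-corrected to DMSO.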

Test [2] in a line: CCTE_Deisenroth_DEVTOX-GLR_legacy_CellCount: (Legacy) Viability Assessment in CCTE's DevTox GLR-Endo Assay, Deisenroth Lab (AID 2284331; active means hit-call score of the fitted dose curve at least 0.9, where 1 is the maximum; inactive means score below 0.9). The conditions noted are these: actives raise or lower the signal. An outline of the steps:
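Human pluripotent RUES2-GLR cells differentiated 48 h with two 24-h-interval exposures, 10-point 1 nM–200 uM series, 0.2% DMSO. Fixed nuclei counted by high-content imaging (5 fields/well); bidirectional fit vs DMSO, n≥4.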

Test [3] deals with SRY-box transcription factor 2 (SOX2) Protein Expression, Deisenroth Lab, SOX2 (gene 6657). Kind of test: CCTE_Deisenroth_DEVTOX-GLR_Endo_SOX2: CCTE's DevTox GLR-Endo Assay Evaluation of SRY-box transcription factor 2 (SOX2) Protein Expression, Deisenroth Lab (AID 2284412). An outline of the steps: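 Endpoint is percent SOX2-positive cells (SOX2+ count/total cells) minus 0.2% DMSO control, from high-content imaging of fixed, nuclear-stained RUES2-GLR cells. Dosing twice at 24 h intervals over 48 h differentiation, 1 nM–200 uM in 10 points.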

Test [4] has as its system Brachyury (BRA) Protein Expression, TBXT (gene 6862). Kind of test: CCTE_Deisenroth_DEVTOX-GLR_Endo_BRA: CCTE's DevTox GLR-Endo Assay Evaluation of Brachyury (BRA) Protein Expression, Deisenroth Lab (AID 2284417; active means hit-call score of the fitted dose curve at least 0.9, where 1 is the maximum; inactive means score below 0.9). An outline of the steps:
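RUES2-GLR pluripotent cells differentiated 48 h with two chemical exposures 24 h apart, 10-point range 1 nM - 200 uM. Percentage of BRA+ cells per total count by high-content imaging, minus 0.2% DMSO control.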

Test [5] is described as follows: CCTE_Deisenroth_DEVTOX-GLR_Endo_CellCount: Viability Assessment in CCTE's DevTox GLR-Endo Assay, Deisenroth Lab (AID 2284420; active means hit-call score of the fitted dose curve at least 0.9, where 1 is the maximum; inactive means score below 0.9). An outline of the steps: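 Human pluripotent RUES2-GLR line; 24 h pre-seed; 48 h endoderm-directed differentiation; 2 doses, q24h; 10 conc., 1 nM - 200 uM; fix + nuclear dye; 5 fields/well imaged; readout = nuclei count, % change vs 0.2% DMSO; n=4.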

Test [6] relates to SRY-box transcription factor 17 (SOX17) Protein Expression, Deisenroth Lab, SOX17 (gene 64321). Kind of test: CCTE_Deisenroth_DEVTOX-GLR_Pluri_SOX17: CCTE's DevTox GLR-Pluri Assay Evaluation of SRY-box transcription factor 17 (SOX17) Protein Expression, Deisenroth Lab (AID 2284427). An outline of the steps:
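Human RUES2-GLR pluripotent line; 24 h seeding, 48 h defined-media differentiation, 2 doses q24h, 10 conc 1 nM - 200 uM. Fix, nuclear stain, image 5 fields/well. Endpoint = %SOX17+ minus 0.2% DMSO; n=4.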

For test [7], the system named is SRY-box transcription factor 2 (SOX2) Protein Expression, Deisenroth Lab, SOX2 (gene 6657). The experiment in a line: CCTE_Deisenroth_DEVTOX-GLR_Pluri_SOX2: CCTE's DevTox GLR-Pluri Assay Evaluation of SRY-box transcription factor 2 (SOX2) Protein Expression, Deisenroth Lab (AID 2284428; active means hit-call score of the fitted dose curve at least 0.9, where 1 is the maximum; inactive means score below 0.9). An outline of the steps:
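Steps: seed RUES2-GLR cells for 24 h; start 48 h differentiation in defined media; dose test chemicals at 0 and 24 h (1 nM–200 uM); fix, stain nuclei, image; compute SOX2+ percentage against 0.2% DMSO wells.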

Test [8] concerns Brachyury (BRA) Protein Expression, Deisenroth Lab, TBXT (gene 6862). Kind of test: CCTE_Deisenroth_DEVTOX-GLR_Pluri_BRA: CCTE's DevTox GLR-Pluri Assay Evaluation of Brachyury (BRA) Protein Expression, Deisenroth Lab (AID 2284429). An outline of the steps:
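Mesoderm readout after 48 h differentiation of human RUES2-GLR cells, dosed twice (24-h intervals) at 1 nM - 200 uM. BRA+ frequency from fluorescence imaging of fixed, nuclear-stained cells, DMSO-corrected.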

The nature of test [9]: CCTE_Deisenroth_DEVTOX-GLR_Pluri_CellCount: Viability Assessment in CCTE's DevTox GLR-Pluri Assay Evaluation of Total Cell Counts, Deisenroth Lab (AID 2284430; active means hit-call score of the fitted dose curve at least 0.9, where 1 is the maximum; inactive means score below 0.9). An outline of the steps:
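Cytotoxicity readout: fluorescent nuclei counts by high-content imaging, expressed as percent change relative to 0.2% DMSO. Human RUES2-GLR pluripotent line differentiated 48 h, dosed twice at 24-h intervals across 1 nM - 200 uM (10 points).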

The target in test [10] is T1, Thyroid hormone receptor alpha (Rattus norvegicus) + Thyroid hormone receptor beta (Rattus norvegicus) (UniProt P18113+P63059). The experiment in a line: TOX21_TR_LUC_GH3_Agonist_Followup: Tox21 GH3 Thyroid Hormone Receptor Agonism Luciferase Follow-Up Assay (AID 2283939). An outline of the steps:
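Agonist-mode confirmatory run: 15 concentrations (5 nM to 92 uM final) on GH3 rat pituitary cells, 24 h at 37C/5% CO2, T3 as positive control. Luminescence read with ONE-Glo after 30 min.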

The next test concerns the target THRA (gene 7067) (UniProt P10827). Kind of test: TOX21_TRA_COA_Agonist_Followup_ratio: Tox21 Thyroid Hormone Receptor alpha Agonism through Coactivator Recruitment Follow-Up Assay, Ratio (AID 2283948; active means hit-call score of the fitted dose curve at least 0.9, where 1 is the maximum; inactive means score below 0.9). An outline of the steps:
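Follow-up specificity assay in which TRα ligand-binding domain, expressed as a GST fusion, recruits a fluorescein-labelled SRC-2 peptide. Energy transfer from a terbium anti-GST antibody gives the acceptor/donor ratio, fitted upward relative to DMSO.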

The target in test [11] is THRB (gene 7068) (UniProt P10828). The experiment in a line: TOX21_TRB_BLA_Agonist_Followup_ratio: Tox21 Thyroid Hormone Receptor beta Agonism Beta-lactamase (BLA) Follow-Up Assay, Ratio (AID 2283954). An outline of the steps:
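Agonist mode: compounds (11-point, triplicate) incubated 18 h with HEK293T cells carrying GAL4-DBD/human TRβ-LBD and UAS-β-lactamase. Blue/green (460/530 nm) FRET ratio read after 2 h CCF4-AM loading; CellTiter-Glo viability run in the same plates.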

Test [12] shares this target. The experiment in a line: TOX21_TRB_COA_Agonist_Followup_ratio: Tox21 Thyroid Hormone Receptor beta Agonism through Coactivator Recruitment Follow-Up Assay, Ratio (AID 2283963; active means hit-call score of the fitted dose curve at least 0.9, where 1 is the maximum; inactive means score below 0.9). An outline of the steps: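 Cell-free TR-FRET coactivator recruitment: GST-tagged TRβ LBD (5.0 nM) with 0.10% BSA incubated with compound, then fluorescein-SRC-2 peptide (200 nM) and Tb-anti-GST antibody (2 nM) added. 520:495 nm ratio normalized to DMSO (0%) and T3 (100%).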

For test [13], the target named is Retinoic acid receptor RXR-alpha (Homo sapiens) (UniProt P19793). The experiment in a line: TOX21_TR_RXR_BLA_Agonist_Followup_ratio: Tox21 Thyroid Hormone Receptor beta Retinoid X Receptor alpha (RXRa) Agonism Beta-lactamase (BLA) Follow-Up Assay, Ratio (AID 2283968). An outline of the steps: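 Read-out: blue/green (460:530 nm) FRET ratio from cleaved vs uncleaved CCF4 substrate, fitted for gain of signal relative to DMSO. Cells: HEK293T with RXRa-UAS-bla reporter; 16 h compound exposure, 11 concentrations, triplicate.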

Test [14] is described as follows: TOX21_TR_RXR_BLA_Agonist_Followup_viability: Viability Assessment in the Tox21 Thyroid Hormone Receptor beta Retinoid X Receptor alpha (RXRa) Agonism Beta-lactamase (BLA) Follow-Up Assay (AID 2283970). An outline of the steps:
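CellTiter-Glo ATP quantitation as viability read-out in RXRa-bla HEK293T cells (2,500/well, charcoal-stripped 2% FBS medium), 16h compound incubation at 37C. Loss of signal versus DMSO taken as cytotoxicity, analyzed by bidirectional curve fitting.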

The target of test [15] is T1, Thyroid hormone receptor alpha (Rattus norvegicus) + Thyroid hormone receptor beta (Rattus norvegicus). Kind of test: TOX21_TR_LUC_GH3_Antagonist_Followup: Tox21 GH3 Thyroid Hormone Receptor Antagonism Luciferase Follow-Up Assay (AID 2283942). An outline of the steps:
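In a GH3 luciferase reporter line, test chemicals spanning 92 uM to 5nM final are co-incubated 24 h with 1.0 nM T3. Activity is expressed as relative luminescence units and analysed relative to DMSO.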

Test [16] in a line: CCTE_Harrill_HTTr_CellCount_MCF7: CCTE's Cell Proliferation Assessment for the High-Throughput Transcriptomics (HTTr) Platform, Harrill Lab (AID 2284012).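 Further: count of Hoechst-stained nuclei per well by high-content imaging in MCF-7 cells; cells exposed to compound for six hours; intended direction is loss of nuclei count meaning fewer cells.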 An outline of the steps:
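Readout: Hoechst nuclear count by high-content imaging. MCF-7, 8-point dilution series, 6 h exposure. Bidirectional fit vs DMSO baseline.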

The nature of test [17]: CCTE_Shafer_MEA_dev_firing_rate_mean: CCTE's Neural Network Formation Assay for Mean Firing Rate, Shafer Lab (AID 2284031; active means hit-call score of the fitted dose curve at least 0.9, where 1 is the maximum; inactive means score below 0.9). An outline of the steps: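 Read-out: spike count/recording length, averaged over active electrodes, then AUC across days 5, 7, 9, 12. Rat cortical cultures on MEA; continuous 12-day exposure, media and treatment renewed DIV 5, 9; DMSO baseline.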

Sequence of THRB (gene 7068) (P10828 whole entry, looked up, the tested form may be a part): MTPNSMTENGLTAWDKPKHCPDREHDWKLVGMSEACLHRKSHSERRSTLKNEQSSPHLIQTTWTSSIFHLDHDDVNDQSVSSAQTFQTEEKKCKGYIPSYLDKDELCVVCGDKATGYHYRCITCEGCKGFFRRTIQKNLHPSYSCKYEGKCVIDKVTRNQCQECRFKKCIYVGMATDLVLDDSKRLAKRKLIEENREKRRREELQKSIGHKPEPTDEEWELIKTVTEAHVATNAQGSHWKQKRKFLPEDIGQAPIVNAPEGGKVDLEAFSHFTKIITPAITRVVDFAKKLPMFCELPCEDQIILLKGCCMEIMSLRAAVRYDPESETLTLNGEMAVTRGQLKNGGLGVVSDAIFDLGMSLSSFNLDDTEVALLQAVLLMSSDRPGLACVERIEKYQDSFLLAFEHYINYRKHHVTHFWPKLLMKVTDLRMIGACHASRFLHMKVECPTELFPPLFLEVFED
Sequence of THRA (gene 7067) (P10827 whole entry, looked up, the tested form may be a part): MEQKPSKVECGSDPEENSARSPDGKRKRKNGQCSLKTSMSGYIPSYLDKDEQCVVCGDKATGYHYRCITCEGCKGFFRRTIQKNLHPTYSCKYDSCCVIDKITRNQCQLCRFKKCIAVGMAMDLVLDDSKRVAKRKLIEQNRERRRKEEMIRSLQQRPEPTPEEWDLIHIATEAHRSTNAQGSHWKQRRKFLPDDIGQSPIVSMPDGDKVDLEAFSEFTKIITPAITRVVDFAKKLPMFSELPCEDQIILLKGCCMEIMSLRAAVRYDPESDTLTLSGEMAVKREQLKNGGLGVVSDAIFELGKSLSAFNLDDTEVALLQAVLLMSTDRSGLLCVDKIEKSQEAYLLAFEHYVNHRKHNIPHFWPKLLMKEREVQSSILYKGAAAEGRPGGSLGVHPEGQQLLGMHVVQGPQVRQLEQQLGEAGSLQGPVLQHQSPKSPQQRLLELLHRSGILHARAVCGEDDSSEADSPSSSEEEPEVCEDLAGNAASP
Sequence of Retinoic acid receptor RXR-alpha (Homo sapiens) (P19793 whole entry, looked up): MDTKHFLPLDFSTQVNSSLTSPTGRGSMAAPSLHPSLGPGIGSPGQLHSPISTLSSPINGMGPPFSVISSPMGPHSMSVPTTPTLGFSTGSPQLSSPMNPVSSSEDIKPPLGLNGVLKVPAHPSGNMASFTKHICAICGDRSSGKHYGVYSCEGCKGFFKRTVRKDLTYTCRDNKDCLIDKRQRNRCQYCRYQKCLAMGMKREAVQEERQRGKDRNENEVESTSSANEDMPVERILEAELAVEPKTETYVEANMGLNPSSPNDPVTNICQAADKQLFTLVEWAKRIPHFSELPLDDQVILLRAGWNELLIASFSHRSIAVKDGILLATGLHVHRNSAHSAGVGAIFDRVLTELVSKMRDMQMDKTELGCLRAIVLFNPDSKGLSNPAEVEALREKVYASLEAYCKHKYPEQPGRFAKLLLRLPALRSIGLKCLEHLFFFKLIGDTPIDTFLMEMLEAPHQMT
T1 sequence (P63059 whole entry, looked up): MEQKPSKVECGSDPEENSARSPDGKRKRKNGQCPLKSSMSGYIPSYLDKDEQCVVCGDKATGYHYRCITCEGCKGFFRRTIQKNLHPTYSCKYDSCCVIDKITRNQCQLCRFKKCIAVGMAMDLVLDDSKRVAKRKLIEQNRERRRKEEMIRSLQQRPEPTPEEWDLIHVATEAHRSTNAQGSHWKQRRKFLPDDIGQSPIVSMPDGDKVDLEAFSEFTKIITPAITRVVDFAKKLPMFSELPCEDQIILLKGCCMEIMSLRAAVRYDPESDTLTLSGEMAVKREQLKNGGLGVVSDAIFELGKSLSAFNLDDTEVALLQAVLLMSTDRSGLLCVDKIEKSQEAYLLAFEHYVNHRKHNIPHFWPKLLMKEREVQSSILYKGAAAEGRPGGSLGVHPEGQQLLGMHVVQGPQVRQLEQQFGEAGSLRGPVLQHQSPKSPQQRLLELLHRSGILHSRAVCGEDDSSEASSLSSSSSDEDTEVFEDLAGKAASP
T1 sequence (P18113 whole entry, looked up): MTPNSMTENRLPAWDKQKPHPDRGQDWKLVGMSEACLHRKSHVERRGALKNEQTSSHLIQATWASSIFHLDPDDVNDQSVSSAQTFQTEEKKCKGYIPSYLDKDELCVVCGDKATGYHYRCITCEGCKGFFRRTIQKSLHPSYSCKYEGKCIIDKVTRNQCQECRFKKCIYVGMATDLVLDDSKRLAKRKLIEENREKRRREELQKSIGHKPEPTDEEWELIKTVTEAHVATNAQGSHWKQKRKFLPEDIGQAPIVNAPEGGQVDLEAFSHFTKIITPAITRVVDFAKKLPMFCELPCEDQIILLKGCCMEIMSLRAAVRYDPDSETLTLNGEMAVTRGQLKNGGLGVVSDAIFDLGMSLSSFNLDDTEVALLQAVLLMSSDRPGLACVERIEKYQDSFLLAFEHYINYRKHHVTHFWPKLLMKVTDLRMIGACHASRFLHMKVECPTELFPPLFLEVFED

In the case of `Cc1nc(Nc2ncc(C(=O)Nc3c(C)cccc3Cl)s2)cc(N2CCN(CCO)CC2)n1`, the concentration at half-maximal activity (AC50) is 3.19 µM (active) in [1]; 0.0582 µM (active) in [2]; 3.15 µM (active) in test [3]; 21.7 µM (active) in test [4]; 0.0574 µM (active) in test [5]; 17 nM (active) in [6]. Further, the results for the AC50 in [7], in test [8] and in test [9] were 621 nM (active), 52.9 nM (active) and 13.2 nM (active), respectively.
As for `CC(C)(C)CC(C)(C)c1ccc(O)c(Cc2ccc(Cl)cc2Cl)c1`, the AC50 in test [10] is 2.83 µM (active); with THRA (gene 7067), 12.1 µM (active); with THRB (gene 7068) [12] it was 12.2 µM (active). The result (in the test with THRB (gene 7068) [11]; in test [13]; in test [14]) was inactive.
Take `O=C1C(=O)c2ncccc2-c2cccnc21`: the result in test [15] was inactive.
Turning to `C1=CCC(c2ccccc2)CC1` (configuration not stated), in [16], the result was inactive.
Same read-out and setting: the value for `CC1(C)[C@@H](O[C@H]2O[C@H](C(=O)O)[C@@H](O)[C@H](O)[C@H]2O[C@@H]2O[C@H](C(=O)O)[C@@H](O)[C@H](O)[C@H]2O)CC[C@]2(C)[C@H]3C(=O)C=C4[C@@H]5C[C@@](C)(C(=O)O)CC[C@]5(C)CC[C@@]4(C)[C@]3(C)CC[C@@H]12` was “inactive”.
On to `Brc1cc(Oc2cc(Br)c(Br)c(Br)c2Br)c(Br)c(Br)c1Br`, for which the result in [15] was inactive.
For the compound `CC(C)=CCC1=C(O)c2ccccc2C(=O)C1=O`, the outcome in [15] was inactive.
For `COc1cc2ncnc(Nc3ccc(F)c(Cl)c3)c2cc1OCCCN1CCOCC1`, the AC50 in test [1] was 8.42 µM (active); in [2] it was 6.58 µM (active); in test [3], 10.9 µM (active); in [4] it was 10.8 µM (active); in test [5] it was 6.57 µM (active). Further, the call in test [6], in [7], in test [8] and in test [9] was inactive.
For `CC1(C)S[C@@H]2[C@H](NC(=O)[C@H](N)c3ccc(O)cc3)C(=O)N2[C@H]1C(=O)O`, the result in test [17] was inactive.
As for `CO[C@H]1C[C@@H]2CC[C@@H](C)[C@@](O)(O2)C(=O)C(=O)N2CCCC[C@H]2C(=O)O[C@H]([C@H](C)C[C@@H]2CC[C@@H](OCCO)[C@H](OC)C2)CC(=O)[C@H](C)/C=C(\C)[C@@H](O)[C@@H](OC)C(=O)[C@H](C)C[C@H](C)\C=C/C=C/C=C/1C`, in [15], the AC50 is 0.00976 µM (active).
`C[n+]1c2cc(N)ccc2cc2ccc(N)cc21` (tested in a mixture with another compound): in [15], the concentration at half-maximal activity (AC50) was 18.2 µM (active).
On the same count and under the same terms, the same measure for `CCCCCCNC(=O)n1cc(F)c(=O)[nH]c1=O`: 12 µM (active).
On the same count and under the same terms, the same measure for `Nc1c2ccccc2nc2ccccc12`: 6.25 µM (active).
Consider `COc1cc2c(Nc3ccc(Br)cc3F)ncnc2cc1OCC1CCN(C)CC1`, for which the concentration at half-maximal activity (AC50) in test [1] is 8.49 µM (active); in [2], 4.51 µM (active); in test [3], 8.62 µM (active); in test [4], 6.72 µM (active); in test [5], 4.46 µM (active). Further, the call in test [7] and in [9] was inactive.
As for `CN(C)CCOC(=O)COc1ccc(Cl)cc1`, in test [16], the call was inactive.
